Screens deposited in PubChem BioAssay by NMMLSC.
Sampled rows, rich in hits. Any-hit rate of the full collection: about 2.9%.
B2AR ag = agonists of human beta-2 adrenergic receptor inducing internalization; P07550; Am2.2-beta2AR cells, FAP receptor internalization, flow cytometry; response, % (concentration not given with the values); 340,000 compounds, 0.43% hits; AID 504454;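 active = response above a set limit, near 3 SD of response in nonfluorescent compounds, cut at about 42% in these data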
Target sequence (P07550 whole entry, looked up): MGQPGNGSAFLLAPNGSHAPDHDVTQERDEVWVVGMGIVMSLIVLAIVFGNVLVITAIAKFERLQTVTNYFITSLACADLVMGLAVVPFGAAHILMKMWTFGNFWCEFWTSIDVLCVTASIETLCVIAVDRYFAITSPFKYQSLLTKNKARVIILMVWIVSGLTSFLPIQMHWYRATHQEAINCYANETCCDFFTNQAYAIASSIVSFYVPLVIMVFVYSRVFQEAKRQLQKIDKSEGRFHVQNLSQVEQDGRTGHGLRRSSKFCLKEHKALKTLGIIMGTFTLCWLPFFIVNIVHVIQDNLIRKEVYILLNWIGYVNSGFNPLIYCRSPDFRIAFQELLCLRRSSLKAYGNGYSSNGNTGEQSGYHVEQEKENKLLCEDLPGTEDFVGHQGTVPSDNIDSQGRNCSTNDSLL
GRK2 aptamer HTS = inhibitors of human GRK2 displacing RNA aptamer; bead flow cytometry, FAM-aptamer displacement from GRK2; inhibition of aptamer binding, % at 10 µM; 330,000 compounds, 0.59% hits; AID 488847;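 active = inhibition of aptamer binding above 40%, roughly 3 SD of noise, on plates passing a quality check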;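 note: median bead fluorescence of bound FAM aptamer so fluorescent compounds give negative values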
MEKK2wt PB1 HTS = raises or lowers MEK5 binding to wildtype human MEKK2 PB1 domain; Q9Y2U5; bead flow cytometry, Alexa488-MEK5 binding to MEKK2 WT; actives lie on both sides; binding response (% of control), % at 10 µM; 290,000 compounds, 1.1% hits; AID 1531; in the data active = binding response below about 67% or above about 130%
MEKK2mut PB1 HTS = signal of MEK5 binding to mutant human MEKK2 PB1 domain. bead flow cytometry, Alexa488-MEK5 binding to MEKK2 mutant. percent response, % at 10 µM. 290,000 compounds, 0.35% hits. AID 1530; in the data active = percent response above about 24%, passing the limit was not always enough
MEKK3 PB1 HTS = modulators (inhibitors or enhancers) of MEK5 binding to human MEKK3 PB1 domain; Q99759; bead-based flow cytometry, Alexa488-MEK5 binding to MEKK3; actives lie on both sides; 0 = blocked by unlabeled MEK5, 100 = vehicle; binding response (% of control), % at 10 µM; 290,000 compounds, 1.4% hits; AID 1529;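 active = binding response more than 3 SD above or below the average of its plate-row segment, actives on both sides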;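 note: Alexa488 bead fluorescence after subtracting the streptavidin-only scavenger bead signal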
MEKK2wt confirm = raises or lowers MEK5 binding to wildtype human MEKK2, retest; shares compounds with MEKK3 PB1 HTS; bead flow cytometry, Alexa488-MEK5 binding to MEKK2 WT; actives lie on both sides; binding response (% of control), % at 10 µM; 5,900 compounds, 2.4% hits; in the data active = binding response below about 16% or above about 210%; inactive = in between
MEKK2mut confirm = signal of MEK5 binding to mutant human MEKK2, retest; shares compounds with MEKK3 PB1 HTS; bead flow cytometry, Alexa488-MEK5 binding to MEKK2 mutant; percent response, % at 10 µM; 5,900 compounds, 2% hits; AID 1893; in the data active = percent response mostly above about 71%, no sharp cut-off; inactive = mostly below about 38%;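 note: higher means compound restores mutant binding toward wildtype level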
MEKK3-MEK5 inh = MEKK3-MEK5 PB1 inhibition, single concentration confirmation | shares compounds with MEKK3 PB1 HTS | bead flow cytometry, Alexa488-MEK5 binding to MEKK3; hits give low values | binding response (% of control), % at 10 µM | 5,900 compounds, 1.8% hits;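 active = binding response below 72% of control, or above a set upper limit, though filed actives all read lower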;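 note: 100% = DMSO only wells and 0% = binding blocked by excess unlabeled MEK5; lower values mean stronger disruption of MEK5 binding to MEKK3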
* hit, by the source's call; . = not tested or not shown; + = active, no number; [ ] = remark or other dose.

SMILES	B2AR ag	GRK2 aptamer HTS	MEKK2wt PB1 HTS	MEKK2mut PB1 HTS	MEKK3 PB1 HTS	MEKK2wt confirm	MEKK2mut confirm	MEKK3-MEK5 inh
COc1ccc(/C=N/NC(=O)c2cc(OC)c(OC)c(OC)c2)cc1CN1CCc2cc(OC)c(OC)cc2C1C (configuration not stated)	34	0	136	13	102	.	.	.
C/C=C(/C)C(=O)O[C@H]1[C@@H](O)c2c(ccc3ccc(=O)oc23)OC1(C)C	-6	0	101	11	123*	103	8	100
CC(C)(C)c1ccc(S(=O)(=O)N2CCN(C(=O)C3CCC3)CC2)cc1	-9	3	107	5	100	.	.	.
CCCCc1cc(=O)oc2c(CN3CCN(C)CC3)c(O)ccc12	-2	0	104	3	99	.	.	.
Cn1c(O)c(C2=c3ccccc3=NC2=O)[nH]c1=S	-10	0	96	-1	75*[inhibitor]	96	9	97
CC1=CC2=NC(=O)CC(C)(C(=O)N(CC(=O)NC3CCCC3)c3cc(C)cc(C)c3)N2C=C1 (configuration not stated)	-2	2	128	6	150*	104	8	103
Cc1ccc(OCC(=O)Nc2ccncc2)c(C)c1	4	0	102	-1	101	.	.	.
COC(=O)Nc1ccc2c(c1)N(C(=O)CCN(C)C)c1ccccc1CC2	-9	0	106	10	101	.	.	.
CCO[C@H]1OC(C(=O)NCc2nc3ccccc3[nH]2)=C[C@@H](C2CC2)[C@@H]1CCCO	17	2	2.0*[inhibitor]	12	1.0*[inhibitor]	100	-2	101
CC(=O)Nc1cccc(C(=O)Oc2cccc(C)c2)c1O	2	1	16*[inhibitor]	-29	9.0*[inhibitor]	110	1	105
N=c1n(CC(=O)O)c2ccccc2n1Cc1ccccc1Cl	3	1	104	0	97	.	.	.
CCOC(=O)c1ccc(-n2c(C)nc3c(cnn3-c3ccccc3Cl)c2=O)cc1	-2	0	117	5	124*	96	-7	103
Cc1nc(C)c(C(=O)Nc2cccc(Cl)c2)o1	-3	0	84	-6	77*[inhibitor]	103	4	101
C=CCNC(=S)N/N=C(\C)c1cccc(NC(C)=O)c1	2	11	99	-2	99	.	.	.
O=C(Cn1cnc2ccccc2c1=O)N1CCN(c2ccccc2)CC1	-4	3	104	6	122*	102	1	103
CC1=NN(Cc2c(C)nn(Cc3ccccc3)c2C)C(C)(C)C1	-1	4	106	8	100	.	.	.
Cc1ccc(OCC(=O)NC2CCCc3ccccc32)c(C)c1 (configuration not stated)	11	0	95	-3	92	.	.	.
CCOC(=O)c1nc2cc3n(c(CC(C)C)c-2c1C)CC(C)=C3C	-6	0	97	4	96	.	.	.
O=C(/C=C/c1ccc(OC(F)F)cc1)OCC(=O)N1CCc2ccccc21	-6	2	.	.	.	.	.	.
CC1(OC(=O)C2CCCC2)C(=O)C=C2C=C(c3ccsc3)N(CCN3CCOCC3)C=C2C1=O (configuration not stated)	.	.	146*	4	120	103	0	99
O=C(COC(=O)c1cc(Br)ccc1Cl)NC1CCCC1	41	2	111	2	109	.	.	.
CN1CCN(NC(=S)NC2CCCC2)CC1	12	0	95	-8	99	.	.	.
COc1ccccc1CC(=O)NC1CC(C)(C)NC(C)(C)C1	2	3	.	.	.	.	.	.
CN(CC(=O)Nc1cccc(F)c1)C(=O)C1CCN(C(=O)c2ccc(Cl)cc2)CC1	-5	0	.	.	.	.	.	.
COc1cc(OC)cc(C(=O)N2CCC(C(=O)Nc3ccc4c(c3)OCCO4)CC2)c1	-9	1	105	1	146*	104	2	104
SMILES	B2AR ag	GRK2 aptamer HTS	MEKK2wt PB1 HTS	MEKK2mut PB1 HTS	MEKK3 PB1 HTS	MEKK2wt confirm	MEKK2mut confirm	MEKK3-MEK5 inh
C=CCN1C(=O)C2(NNc3ccccc3O2)c2ccccc21 (configuration not stated)	-307	0	95	1	95	.	.	.
NNC(=O)c1oc2ccccc2c1-n1cccc1	-2	5	121	4	143*	94	-6	95
CCN(CC)S(=O)(=O)c1ccc(C)c(NC(=O)Cn2c(=O)cnc3ccccc32)c1	-1	0	107	0	160*	100	0	102
NCCNc1ccc(C(=O)N2c3ccccc3Sc3ccccc32)cc1[N+](=O)[O-]	8	0	182*	37*	114	167	48	111
CC1(C)CC(=O)c2c(O)cc(OCc3ccc(Br)cc3)cc2O1	2	0	104	2	101	.	.	.
COCCN(C(=O)CSc1nc2ccccc2o1)c1c(N)n(Cc2ccccc2)c(=O)[nH]c1=O	-7	3	.	.	.	.	.	.
COc1ccc(-c2nnc(OCc3ccccc3)c3ccccc23)cc1	-1	0	104	0	129*	110	9	110
CCNS(=O)(=O)c1ccc(CCC(=O)Nc2ccc3c(c2)OCCO3)cc1	0	0	102	0	105	.	.	.
CCOc1ccc2nc(NC(=O)C34CC5CC(CC(NC(C)=O)(C5)C3)C4)sc2c1	26	0	108	6	102	.	.	.
Nc1ccccc1SC1CC(=O)N(c2ccccc2Cl)C1=O (configuration not stated)	0	0	59	-24	49*[inhibitor]	101	7	102
CCCC(=O)NCn1nnc(-c2ccc(Cl)cc2)n1	-4	.	94	+	221*	102	1	103
Nc1ccc(Sc2nnnn2-c2ccccc2)c(Cl)c1	-11	2	-3.0*[inhibitor]	-26	1.0*[inhibitor]	100	-2	102
CCOc1ccccc1OCCCC(=O)Nc1sccc1C(N)=O	1	1	111	1	151*	103	4	104
O=C(CSc1nc2[nH]ncc2c(=O)[nH]1)Nc1ccccc1F	3	0	.	.	.	.	.	.
Cc1ccc(CN(C)C(=O)C2CCC(=O)N(CCc3ccccc3)C2)o1 (configuration not stated)	1	.	106	7	104	.	.	.
CCOc1cc(CNC2CCCC2)cc(Cl)c1OCc1ccccc1	12	0	141*	22	105	115	19	103
